Nine compounds from PubChem BioAssay (NCATS) can be followed below.

A short description of experiment [1]: Confirmation and Secondary Assay for Modulators of Hemoglobin Beta Chain Splicing at IVS2 705 locus (AID 930).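 Note: HeLa cells stably expressing the EGFP-705 splicing reporter; GFP fluorescence per well restored by corrected splicing of the IVS2-705 intron in EGFP; % of control where 0% means no effect.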 The procedure, abridged:
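Splice-correction reporter: EGFP cDNA split by beta-globin intron 2 bearing the 705 mutation, stably in HeLa. Compound incubation 2 days, 37C; fluorescent objects 5-250 µm summed per well.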

Experiment [2] in a line: qHTS Assay for Lipid Storage Modulators (AID 1519; calls by dose curve; for activity change, negative = inhibition: % is set by controls: 0 for no effect and ±100 for the full control effect). The conditions noted are these: Drosophila S3 cells, BODIPY lipid droplet/cell ratio, laser cytometry, cells loaded with oleic acid; for activity change, negative = inhibition: at 57.5 µM (top of the series). The method, boiled down:
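Cells seeded at 5,000 per well were treated with compounds over a concentration series and loaded with oleic acid (400 uM, as added). Lipid droplet fluorescence (488 nm excitation, 500-530 nm channel) was read by laser-scanning cytometry and normalized to 20 uM Triacsin C.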
(In general: In qHTS, concentration-response curves come from the screen itself.)

The target in experiment [3] is Ubiquitin carboxyl-terminal hydrolase 1 (Homo sapiens) (UniProt O94782). In words: Inhibitors of USP1/UAF1: Pilot qHTS (AID 504865).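 Note: rhodamine fluorescence freed from ubiquitin-rhodamine substrate followed over time; top concentration of the series differs between compounds; % is set by controls: 0 for no effect and ±100 for the full control effect; nearly all actives have a fitted effect of over 35% in size.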 The method, boiled down: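 1nM USP1/UAF1 + cpd, 15 min RT; start w/ Ub-Rho 150nM final; kinetic FL 480/540 nm, 6 reads q60 s. Buffer 50mM HEPES pH 7.8, 0.5mM EDTA, 1mM TCEP, 0.01% Tween-20, 0.1 mg/ml BSA.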
Chain of Ubiquitin carboxyl-terminal hydrolase 1 (Homo sapiens) (O94782 whole entry, looked up): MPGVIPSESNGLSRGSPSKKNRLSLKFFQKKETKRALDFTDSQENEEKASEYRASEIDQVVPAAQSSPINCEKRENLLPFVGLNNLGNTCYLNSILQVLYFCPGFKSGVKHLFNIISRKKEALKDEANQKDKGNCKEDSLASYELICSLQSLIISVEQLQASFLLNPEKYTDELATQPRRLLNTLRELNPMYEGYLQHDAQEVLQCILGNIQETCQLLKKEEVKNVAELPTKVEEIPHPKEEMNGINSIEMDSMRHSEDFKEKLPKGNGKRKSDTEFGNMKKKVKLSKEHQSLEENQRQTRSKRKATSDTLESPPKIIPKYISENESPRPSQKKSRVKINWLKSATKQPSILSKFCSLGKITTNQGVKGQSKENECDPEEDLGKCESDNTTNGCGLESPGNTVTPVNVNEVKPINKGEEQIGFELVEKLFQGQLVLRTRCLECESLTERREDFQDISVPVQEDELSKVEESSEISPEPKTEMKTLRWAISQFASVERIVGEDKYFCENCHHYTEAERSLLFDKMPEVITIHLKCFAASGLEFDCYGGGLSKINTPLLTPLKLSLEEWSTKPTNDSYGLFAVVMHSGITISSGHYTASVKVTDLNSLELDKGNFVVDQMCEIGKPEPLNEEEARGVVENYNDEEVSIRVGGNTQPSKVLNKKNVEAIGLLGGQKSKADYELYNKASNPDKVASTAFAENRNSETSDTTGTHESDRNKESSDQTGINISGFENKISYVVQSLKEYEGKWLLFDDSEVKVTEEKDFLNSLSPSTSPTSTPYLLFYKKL
Experiment [4] relates to C2A. In words: qHTS profiling for inhibitors of Plasmodium falciparum proliferation (AID 504749).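 For activity, negative = inhibition: 0% = DMSO vehicle and full inhibition = artemisinin control.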 Note: nearly all actives have a fitted effect of over 60% in size. Note: potency is the fitted concentration of half-maximal effect. The conditions noted are these: P. falciparum in erythrocytes, SYBR Green DNA, 72 h; series mostly up to 12.8 µM. The procedure, abridged: (§1)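 In a 72 h erythrocytic culture (37 C, humidified, 5% CO2) at 2.5% hematocrit and 0.3% starting parasitemia, compounds were tested; SYBR Green I in detergent lysis buffer stained parasite DNA overnight.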

Experiment [5] has as its system CP201. The description is as above. Conditions: P. falciparum in erythrocytes, SYBR Green DNA, 72 h; series mostly up to 12.8 µM. The procedure, abridged: as §1
Experiment [6] has as its system CP262. The experiment is described as above. The conditions noted are these: P. falciparum in erythrocytes, SYBR Green DNA, 72 h; series mostly up to 12.8 µM. The procedure, abridged:
as §1

The subject of experiment [7] is CP269. The description is as above. Conditions: P. falciparum in erythrocytes, SYBR Green DNA, 72 h; series mostly up to 12.8 µM. The procedure, abridged: as §1
Experiment [8] has as its system CP315. Described as above. The conditions noted are these: P. falciparum in erythrocytes, SYBR Green DNA, 72 h; series mostly up to 12.8 µM. The procedure, abridged: as §1
In experiment [9] the test system is PC15. Described as above. Conditions: P. falciparum in erythrocytes, SYBR Green DNA, 72 h; series mostly up to 12.8 µM. The method, boiled down:
as §1

Assay in experiment [10]: as above
The conditions noted are these: P. falciparum in erythrocytes, SYBR Green DNA, 72 h; for activity, negative = inhibition: at 28.7 µM (top of the series). The procedure, abridged: as §1

Experiment [11] concerns CP185. Described as above. The conditions noted are these: P. falciparum in erythrocytes, SYBR Green DNA, 72 h; series mostly up to 12.8 µM. The procedure, abridged: as §1
Experiment [12] concerns CP211. The description is as above. The conditions noted are these: P. falciparum in erythrocytes, SYBR Green DNA, 72 h; series mostly up to 12.8 µM. The procedure, abridged: as §1
Experiment [13] has as its system CP238. The description is as above. The conditions noted are these: P. falciparum in erythrocytes, SYBR Green DNA, 72 h; series mostly up to 12.8 µM. The procedure, abridged:
as §1

Experiment [14] has as its system CP268. The experiment is described as above. Conditions: P. falciparum in erythrocytes, SYBR Green DNA, 72 h; series mostly up to 12.8 µM. The procedure, abridged:
as §1

In experiment [15] the test system is CP305. Described as above. Conditions: P. falciparum in erythrocytes, SYBR Green DNA, 72 h; series mostly up to 12.8 µM. The method, boiled down:
as §1

Experiment [16] concerns CP325. The experiment is described as above. Conditions: P. falciparum in erythrocytes, SYBR Green DNA, 72 h; series mostly up to 12.8 µM. The method, boiled down:
as §1

Experiment [17] concerns CP329. Described as above. The conditions noted are these: P. falciparum in erythrocytes, SYBR Green DNA, 72 h; series mostly up to 12.8 µM. The method, boiled down:
as §1

The subject of experiment [18] is FAB9. The experiment is described as above. Conditions: P. falciparum in erythrocytes, SYBR Green DNA, 72 h; series mostly up to 12.8 µM. The method, boiled down: as §1
Experiment [19] concerns JCK. The experiment is described as above. The conditions noted are these: P. falciparum in erythrocytes, SYBR Green DNA, 72 h; series mostly up to 12.8 µM. The method, boiled down:
as §1

Experiment [20] relates to PC49. Described as above. Conditions: P. falciparum in erythrocytes, SYBR Green DNA, 72 h; series mostly up to 12.8 µM. The procedure, abridged: as §1
[21] abbreviates: measured here: cell count channel max response.
Setting [22] is: measured here: lipid channel max response.

Records with an inconclusive call do not appear. The source made the active and inactive calls. Unless noted, calls come from the whole dose curve; as a rule, active = well fitted curve in the direction sought with a large enough effect; inconclusive = small, poorly fitted or top-dose-only effect, or another doubt; inactive = no such curve, though single readings can be large; an effect the other way counts as inactive or inconclusive.

Turning to `NC(CCC(=O)N[C@@H](CS)C(=O)NCC(=O)O)C(=O)O` (stereo not given in full), the Potency entry in [1], in experiment [3], in experiment [5], in experiment [6] and in [8] was “inactive” throughout. The activity change, negative = inhibition in experiment [2] was 8.76% (inactive). For the same compound, the max response in [2] (setting [21]) was determined as 11.9%; in experiment [2] (setting [22]), 24.8%. Moreover, the results for the Potency in experiment [4], in experiment [7] and in experiment [9] were 10 µM (active), 15.1 µM (active) and 5.01 µM (active), respectively.
`COC(=O)[C@H]1[C@@H]2C[C@@H]3c4[nH]c5ccccc5c4CCN3C[C@H]2CC[C@H]1O`: in experiment [2], the activity change, negative = inhibition was 4.52% (inactive). For the same compound, the max response in experiment [2] (setting [21]) amounted to 12.3%; in experiment [2] (setting [22]), 17.8%. Besides, the Potency result in experiment [3] is “inactive”.
On to `COC1OC2COC(c3ccccc3)OC2C(O)C1O` (stereo not given), for which the activity change, negative = inhibition in [2] is 1.99% (inactive). In addition, the max response in experiment [2] (setting [21]) stood at 4.47%; in [2] (setting [22]), 4.04%. Moreover, the Potency entry in experiment [3] was “inactive”.
Regarding `C[C@@]12C=CC(=O)C=C1CCC1C3CC(O)[C@@](O)(C(=O)CO)[C@]3(C)CC(O)[C@]12F` (stereo not given in full), the Potency result in experiment [1], in experiment [3], in [4], in experiment [11], in experiment [5] and in experiment [12] was “inactive” throughout. Moreover, the Potency result in experiment [13], in [6], in experiment [14], in [7], in experiment [15] and in experiment [8] was “inactive” throughout. The Potency result in experiment [16], in [17], in [18], in experiment [19], in [9] and in experiment [20] was “inactive” throughout. The activity change, negative = inhibition in experiment [2] was 10.8% (inactive). Further, the max response in experiment [2] (setting [21]) stood at 11.4%; in [2] (setting [22]), 25.4%. Besides, the activity, negative = inhibition in experiment [10] (parasite line A) is 5.41% (inactive).
`CCC1OC(=O)C(C)[C@@H](O[C@H]2C[C@@](C)(OC)C(O)C(C)O2)C(C)[C@@H](O[C@@H]2OC(C)CC(N(C)C)C2O)[C@@](C)(O)CC(C)C(=O)[C@@H](C)C(O)[C@]1(C)O` (stereo not given in full): the Potency result in experiment [1], in experiment [3], in experiment [4], in [11], in [5] and in [12] was “inactive” each time. Also, the Potency result in experiment [13], in experiment [6], in experiment [14], in [7], in [15] and in experiment [8] was “inactive” in each case. In addition, the Potency entry in [16], in [17], in experiment [18], in [19], in [9] and in experiment [20] was “inactive” throughout. Also, the activity change, negative = inhibition in [2] was -1.12% (inactive). Further, the max response in [2] (setting [21]) was 15.2%; in experiment [2] (setting [22]), 17.2%. For the same compound, the Potency in experiment [10] (parasite line B) was 11.2 µM (active).
On to `NCC1CCC(N)C(O[C@@H]2C(O)[C@H](O[C@H]3OC(CO)C(O)C(N)C3O)[C@@H](N)C[C@H]2N)O1` (stereo not given in full), for which the Potency result in [1], in experiment [3], in experiment [4], in [11], in experiment [5] and in experiment [12] was “inactive” throughout. For the same compound, the Potency result in experiment [13], in experiment [6], in [14], in experiment [7], in experiment [15] and in [8] was “inactive” in each case. Moreover, the Potency result in [16], in [17], in experiment [18], in experiment [19], in experiment [9] and in [20] was “inactive” throughout. Also, the activity change, negative = inhibition in experiment [2] is 9.66% (inactive). The max response in experiment [2] (setting [21]) is 28.1%; in [2] (setting [22]) it was 44.9%. The values for the activity, negative = inhibition in experiment [10] (parasite line A) and in experiment [10] (parasite line B) were 7.73% (inactive) and 10.2% (inactive), respectively.
Take `O=c1[nH]c(=O)n([C@@H]2O[C@H](CO)[C@@H](O)[C@H]2O)cc1F`: in [2], the activity change, negative = inhibition is -3.28% (inactive). The max response was 0.66% in experiment [2] (setting [21]) and -5.85% in experiment [2] (setting [22]). Moreover, the Potency result in experiment [3] was “inactive”.
As to `COC1OC(CO)C(OC2OC(C(=O)O)C(OC3OC(COS(=O)(=O)O)C(OC4OC(C(=O)O)C(OC5OC(CO)C(OC6OC(C(=O)O)C(OC7OC(COS(=O)(=O)O)C(OC8OC(C(=O)O)=C[C@H](O)C8OS(=O)(=O)O)C(O)C7NC(C)=O)[C@@H](O)C6O)C(O)C5NC(C)=O)[C@@H](O)C4O)C(O)C3NC(C)=O)[C@@H](O)C2O)C(O)C1NC(C)=O` (stereo not given in full), the Potency entry in experiment [1], in experiment [3], in experiment [5], in [12], in experiment [6] and in experiment [14] was “inactive” each time. Moreover, the Potency result in experiment [7], in [15], in experiment [8], in [16] and in [17] was “inactive” each time. Moreover, in experiment [2], the activity change, negative = inhibition is 0.455% (inactive). Moreover, the figures for the max response in experiment [2] (setting [21]) and in [2] (setting [22]) were -2.95% and -0.316%, respectively.
As for `CC(C)Oc1ccc2c(=O)cc(-c3ccccc3)oc2c1`, the Potency result in [1], in experiment [4], in experiment [11], in experiment [5], in experiment [12] and in [13] was “inactive” each time. The Potency entry in experiment [6], in [14], in experiment [7], in [15], in [8] and in experiment [16] was “inactive” in each case. Also, the Potency entry in experiment [17], in experiment [18], in experiment [19], in experiment [9] and in [20] was “inactive” each time. Moreover, in experiment [2], the activity change, negative = inhibition was 14.1% (inactive). The max response came out at 14.7% in experiment [2] (setting [21]) and 29.4% in experiment [2] (setting [22]). The activity, negative = inhibition in experiment [10] (parasite line A) is -21.9% (inactive).
